# Experimental data reported in the supplement of paper PMC6555819.
# System: VDR:RXRa (NR concentration 270 nM, RXRa partner concentration 90 nM)
# Test: PBM binding z-score (relative to random genomic background probes); higher = stronger binding; sequences stand for … in GC…GCGATTGACAGCGTAGAATGAAGG
# Procedure: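 Protein-binding microarray (Agilent 4x180K custom design, double-stranded 60-nt probes: 5' GC cap, 34-nt variable region, 24-nt constant primer region; full probe sequence given). Purified or IVT nuclear receptor:RXRα heterodimers (3:1 NR:RXRα, mostly 270:90 nM) or homodimers were incubated for 1 h in PBS with 2% milk and no ligand, then detected with Alexa488 antibodies. Fluorescence from o1-orientation probes (~5 replicates averaged) was converted to z-scores against 500 random hg19 background probes. Variable regions are seed direct-repeat (DR0–DR5) sites, all their single-nucleotide variants and half-site ablations.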
row,Sequence,PBM binding z-score
1,TCATATAGGTGATACAGGTGAAAGTCGGCATCTA,1.19
2,TCATATAGGTAAAGTTGAAAGTCGAACGATATGA,0.583
3,CGTCCAAGGTCAAGGTCAGGGAAAGAGACTCGAA,4.97
4,TCTATTAGCTGATTAGGGCAACCGAAACAGCGGA,0.11
5,ACTTACGAGTCAACGAGGTTATAGCACGCGTATA,4.89
6,GCTTGTAAATCAAGGTTAAGAAAGACTAAGCTAA,0.379
7,GGAACGAGGGCATTCGGGTTGATAGCATGGCGAT,4.61
8,GCTGCTAGGTCAGGCTGGTCAGCTAACGGGTACG,0.677
9,TCATATAGGTAATACAGGTTAAAGTCGGCATCTA,1.88
10,TCATATAGGTAAATGCGAGGTGAAAGTCCGATCT,1.32
11,CCTCGGAGGACAGAAGGTCAGCGCTGTCCGCTTT,1.22
12,ACTATTAGTTGGGACGAGGGCAACCGATAGGTTG,0.564
13,TAGCATAGGTCAGATCGGGCCAGTATACGCTATA,1.77
14,GCTAGTTCGTCAGTAAAAGGTCACACACCGGTCG,4.28
15,GCAGACAGGGGAAACGCAGGTAACTCAGGGTGGC,-0.768
16,CCTAGGAGGACAGAAGGTCAGAGCTGTCCGCTTT,1.09
17,GCGACTGGGGCATCAGCAGGATACCATAACTTAA,-0.816
18,ACATACAGGTGAGTGAAGGTAACTCAGCTGGACG,0.0169
19,TCTTGTAGATCAAAGGTTACGAAAGCCGAAGCCT,1.6
20,CCTAGTTGGTCAAGGTGACACACGCTATAGGTAC,0.694

row,Sequence,PBM binding z-score
1,ATCTCTAGGTAACAAGTTCAGTCAAAGAGAGGAC,1.74
2,TTAGACAGGTGAAGGTAACTCAGGTACGCAGTCG,0.618
3,CGTCCAAGGTCAGAGAGGTCAGTAAATGCCGAGT,7.22
4,AATACAGGGACACTAGGCCAGAGTAGGTACGAAT,-0.219
5,TCTGCTAGGTCAGTTAGTCAGCTAACGAGCTGCC,-0.204
6,CTACCAAGGTGAACAAGGTCGTTGCTTACTATTC,6.16
7,CAAACTATGTCAAGAGGTCAAAGTCCGCTTCCCG,5.15
8,CCTACTGGGCCATTCAGAGCTCATTGATCATATG,-0.707
9,TCGAGTAGGTTACCAATGGGGCATCCAGCTTTCT,-0.0688
10,TAGCCTAGGTCATTCAAGGGCCAGTATAGAAAGC,2.89
11,CGTCGAAGGTCAGAGAGGTCAGTGAATGCCGAGT,7.5
12,CCTAGCAGTCCAGGGTCACTCAAGCATTTCGCTT,2.69
13,CCTACTGGGCCACGAAAGTTCATTGATTCAGTGA,3.51
14,GATACAGGGTCCAGGCCAGAGTACGCGTATTGAT,-0.0532
15,ATATGTAGGTTAAGGTTCATTCAGGTTGGTTCGC,5.06
16,CGAACGAGGGCATGAGTTGCTAGCAAATGCCGAT,0.671
17,TAGCCTAGGTCATTCAGGGGCCAGTGTAGAAAGC,3.33
18,CCTTACGGGTCAAGGTTATGGCACGGGTGGTACG,3.53
19,CAAACTAGGTCACGAAAGGTCAGAGTCGAATGAC,6.2
20,CCTACTGGGCCATTCAGAGGTCATTGAGCATATG,4.17
